This passage reports outcome and AC50 results from PubChem BioAssay (EPA / NIEHS).

What is called AC50 is the concentration giving half of the maximal activity seen.

Activity calls are given as the source filed them. How the source made its calls: active means hit-call score of the fitted dose curve at least 0.9, where 1 is the maximum; inconclusive means response in the unintended direction; inactive means score below 0.9.

In this test the target is Estrogen receptor beta (Homo sapiens) (UniProt Q92731). Kind of test: OT_ER_ERbERb_1440: Odyssey Thera (OT) 24-hour HEK293T Protein-Complementation Assay for Estrogen Receptor-beta/-beta Homodimer (AID 2283380).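 Further: scored as signal increase over DMSO baseline for both agonists and antagonists.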 On the procedure: OT_ER_ERbERb_1440 is a cell-based assay that uses HEK293T, a human kidney cell line, with measurements taken at 24 hours after chemical dosing in a 384-well plate.OT_ER_ERbERb_1440 is one of one assay component(s) measured or calculated from the OT_ER_ERbERb_1440 assay. It is designed to make measurements of protein fragment complementation, a form of binding reporter, as detected with fluorescence intensity signals by Protein-fragment Complementation technology.Data from the assay component OT_ER_ERbERb_1440 was analyzed into 1 assay endpoint. This assay endpoint, OT_ER_ERbERb_1440, was analyzed in the positive analysis fitting direction relative to DMSO as the negative control and baseline of activity. Using a type of binding reporter, measures of receptor for gain-of-signal activity can be used to understand the binding at the pathway-level as they relate to the gene ESR2. Furthermore, this assay endpoint can be referred to as a primary readout, because the performed assay has only produced 1 assay endpoint. To generalize the intended target to other relatable targets, this assay endpoint is annotated to the nuclear receptor intended target family, where the subfamily is steroidal.
Chain of Estrogen receptor beta (Homo sapiens) (Q92731 whole entry, looked up, the tested form may be a part): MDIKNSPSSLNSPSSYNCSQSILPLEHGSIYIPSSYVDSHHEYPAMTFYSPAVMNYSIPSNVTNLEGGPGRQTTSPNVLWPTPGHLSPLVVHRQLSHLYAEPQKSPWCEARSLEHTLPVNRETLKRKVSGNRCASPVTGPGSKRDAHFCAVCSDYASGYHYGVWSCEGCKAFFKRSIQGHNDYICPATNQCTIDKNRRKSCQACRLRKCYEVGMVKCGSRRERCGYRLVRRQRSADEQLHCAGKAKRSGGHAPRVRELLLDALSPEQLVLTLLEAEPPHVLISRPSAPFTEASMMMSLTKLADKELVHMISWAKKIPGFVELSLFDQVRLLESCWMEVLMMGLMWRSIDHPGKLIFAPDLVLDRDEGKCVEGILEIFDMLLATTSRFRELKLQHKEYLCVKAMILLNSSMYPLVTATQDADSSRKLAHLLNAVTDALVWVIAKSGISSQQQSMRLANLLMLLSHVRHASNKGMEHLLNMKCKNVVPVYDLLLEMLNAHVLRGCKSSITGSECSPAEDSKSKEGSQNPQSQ
Protein-fragment complementation assay, or PCA, is a method for the identification and quantification of protein-protein interactions. In the PCA, the proteins of interest ("bait" and "prey") are each covalently linked to fragments of a third protein (e.g. DHFR, which acts as a "reporter"). Interaction between the bait and the prey proteins brings the fragments of the reporter protein in close proximity to allow them to form a functional reporter protein whose activity can be measured. The OT ER beta / ER beta assay is a homodimer PCA of the ligand binding domain (LBD; amino acids 310-547) of human ER beta stably expressed in HEK293T cells. […] Cells are fixed in 4 percent formaldehyde and stained with Draq5 (BioStatus) to identify cells prior to signal detection. Fluorescent signal in the basal state of the assay is very low and is primarily punctuate and cytoplasmic. Modulation of this assay is quantified as an increase in mean fluorescence intensity in the nucleus (for agonists) or in the nucleus and cytoplasm (antagonists) relative to vehicle controls, and can be quantified on a high content imaging device or a laser scanning cytometer. The latter instrument is favored for this assay because of the rapid mode of data acquisition, the ability to acquire data from the entire cell population in a well (as opposed to a fraction of the well on the high content devices) and the larger dynamic range typically achieved with this instrument. To assess sensitivity of the ER beta/ER beta LBD assay to ligand, cells were treated with the ER agonist 17- beta-estradiol (E2) in 10-point concentration- response format for 24 hours and monitored response on a laser scanning plate cytometer (Acumen eX3; TTP Lab Tech).
For the molecule `CCCCCCCCCCCC(=O)N(C)CC(=O)O`, the result was inactive. As for `C=C1C[C@H]2[C@@H]3C=C(C)C4=CC(=O)CC[C@]4(C)[C@H]3CC[C@]2(C)[C@@]1(OC(C)=O)C(C)=O`, the call was inactive. As for `NC(=O)Nc1ccccc1`, the molecule was called inactive.

Take `Oc1ccccc1Cc1ccccc1O`: the half-maximal activity concentration (AC50) is 11.8 µM (active).

As for `O=C(OCc1ccccc1)c1ccc(O)cc1`, the concentration at half-maximal activity (AC50) is 5.67 µM (active). As for `CCN1CN(CC)CN(CC)C1`, the molecule was classed as inactive. Still for that read-out and setting: the value for `CCOC(=O)C1=NOC(c2ccccc2)(c2ccccc2)C1` was “inactive”; that for `CC1(C)[C@@H]2CC[C@@]1(C)C(=O)C2` was “inactive”; that for `CCCCCCCCCCCCCC(=O)OC(C)C` was “inactive”. For the molecule `C=CCOC(=O)c1ccc(C(=O)OCC=C)c(C(=O)OCC=C)c1`, the call was inactive. Same read-out and setting: the value for `Nc1ccc(C(=O)O)cc1` was “inactive”. The same measure, in the same setting: in the case of `CO[Si](C)(C)OC` it was “inactive”. On the same count and under the same terms, the value for `CCCCC(CC)COS(=O)(=O)O` (stereo not given) was “inactive”. For the molecule `C[Si](C)(C)N[Si](C)(C)C`, the outcome was inactive. As to `Cc1ccc([N+](=O)[O-])cc1N`, the call was inactive. Same read-out and setting: in the case of `CCCCCCOC(=O)CCCCC(=O)OCCCCCC` it was “inactive”; in that of `N#Cc1ccc(C(c2ccc(C#N)cc2)n2cncn2)cc1`, “inactive”. Still for that read-out and setting: in the case of `COc1cc(O)c(C(=O)c2ccccc2)cc1S(=O)(=O)O` it was “inactive”.

Regarding `COc1ccc(C(=O)c2ccccc2)c(O)c1`, the half-maximal activity concentration (AC50) was 57.8 µM (active). Take `CCCCCCCO`: the result was inactive. Same read-out and setting: in the case of `CCCCCCCCCC(C)=O` it was “inactive”. Still for that read-out and setting: in the case of `O=C(O)c1ccc2c(c1)C(=O)OC2=O` it was “inactive”; in that of `CCCCCC(=O)OCC`, “inactive”. On the same count and under the same terms, in the case of `CCCC=C(C=O)CC` it was “inactive”.

Turning to `CC1=CCC2CC1C2(C)C` (stereo not given), the call was inactive. `Oc1ccc(-c2ccccc2)c(Cl)c1`: the AC50 is 18.1 µM (active). With `O=C(O)C1CCC(C(=O)O)CC1` (stereo not given), the result was inactive. On to `c1ccc(Nc2cccc3ccccc23)cc1`, for which the half-maximal activity concentration (AC50) was 37.3 µM (active). Take `Cc1ccc(C)c(OCCCC(C)(C)C(=O)O)c1`: the molecule was called inactive. Regarding `CCCCCCCOC(=O)c1ccc(O)cc1`, the half-maximal activity concentration (AC50) was 5.06 µM (active). `CCCCC(C=O)CC` (stereo not given): the molecule was called inactive. Still for that read-out and setting: in the case of `CCCCC(=O)O` it was “inactive”; in that of `O=C(O)c1cc(O)c2ccccc2c1O`, “inactive”; in that of `CC(C)(C)C1CCC(=O)CC1`, “inactive”. Consider `C=C[C@@]1(C)CC(=O)[C@]2(O)[C@@]3(C)[C@@H](O)CCC(C)(C)[C@@H]3[C@H](O)[C@H](OC(C)=O)[C@@]2(C)O1`, for which the AC50 was 27.4 µM (active). Turning to `CCOC(=O)c1ccccc1C`, the concentration at half-maximal activity (AC50) was 29.4 µM (active). On to `COC(=O)c1ccccc1C`, for which the molecule was classed as inactive. Still for that read-out and setting: in the case of `CC(C)COC(=O)CC(C(=O)OCC(C)C)S(=O)(=O)O` (stereo not given) it was “inactive”; in that of `Cc1c(C(=O)c2c[nH]n(C)c2=O)ccc(S(C)(=O)=O)c1C1=NOCC1`, “inactive”. As to `COc1ccc(-c2coc3cc(O)cc(O)c3c2=O)cc1`, the AC50 is 2.61 µM (active).
